High-throughput results (PubChem BioAssay)
Compounds with a hit are over-represented: about 19% of the library has one in this group of screens.
TGFb SMAD3 inh: blocks TGF-b signaling. AID 588855. hit rate 1.2% among 410,000. HepG2 CAGA-GFP TGF-b/SMAD3 reporter, GFP fluorescence, 18 h; TGF-beta stimulated, 500 pg/mL final. Potency, µM (series often up to 46.1 µM), most hits filed as inhibitors; further: nearly all actives have a fitted effect of over 65% in size
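Cell-based qHTS in HEPG2 carrying a CAGA-GFP Smad reporter; compounds added before 500 pg/mL final TGF-beta, 18 h incubation at 37 degrees C, GFP fluorescence quantified per cell by imaging cytometry.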
TDP1 inh: blocks human tyrosyl-DNA phosphodiesterase 1; Q9NUW8; recombinant TDP1, AlphaScreen DNA substrate cleavage; Potency, µM (top dose mostly 130 µM), most hits filed as inhibitors; hit rate 0.28% among 350,000; further: nearly all actives have a fitted effect of over 40% in size
Target sequence (Q9NUW8 whole entry, looked up): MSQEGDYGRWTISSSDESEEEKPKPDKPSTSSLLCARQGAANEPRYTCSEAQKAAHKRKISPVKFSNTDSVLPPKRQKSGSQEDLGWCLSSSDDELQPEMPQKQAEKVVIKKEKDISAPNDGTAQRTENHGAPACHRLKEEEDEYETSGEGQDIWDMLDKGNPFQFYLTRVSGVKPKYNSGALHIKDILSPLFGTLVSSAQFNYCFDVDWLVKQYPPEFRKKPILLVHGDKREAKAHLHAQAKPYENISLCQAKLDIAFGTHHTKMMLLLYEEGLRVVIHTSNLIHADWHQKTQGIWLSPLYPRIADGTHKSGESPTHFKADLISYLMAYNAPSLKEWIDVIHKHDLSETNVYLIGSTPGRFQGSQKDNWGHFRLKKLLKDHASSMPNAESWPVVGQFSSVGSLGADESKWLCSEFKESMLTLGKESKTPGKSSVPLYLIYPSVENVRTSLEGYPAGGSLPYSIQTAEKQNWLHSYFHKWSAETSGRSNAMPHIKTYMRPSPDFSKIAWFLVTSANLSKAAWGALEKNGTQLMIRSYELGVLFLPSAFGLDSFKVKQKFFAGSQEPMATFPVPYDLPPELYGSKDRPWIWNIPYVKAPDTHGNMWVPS
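Steps: enzyme plus compound, 15 min RT; add biotin/phosphotyrosine-FITC oligonucleotide (15 nM final), react 5 min; add donor/acceptor beads (10 ug/ml final), 10 min; read AlphaScreen. Tdp1 at 1 nM final.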
DT40 TDP1 no CPT: qHTS for Inhibitors of human tyrosyl-DNA phosphodiesterase 1 (TDP1): qHTS in cells in absence of CPT; DT40 Tdp1-/- hTDP1 cells, no CPT, ATP luminescence, 48 h; Potency, µM (doses to about 46.2 µM), most hits filed as inhibitors; hit rate 15% among 420,000; further: nearly all actives have a fitted effect of over 55% in size
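Compound effects on proliferation are scored in DT40 Tdp1-/-;hTDP1 cells in the absence of CPT. ATP levels (CellTiter-Glo luminescence) are recorded after a ≥48 hr, 37 °C incubation.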
HepG2 tox: HepG2 cytotoxicity, counter-screen for TGF-b inhibitors; HepG2 CAGA-GFP viability, ATP luminescence, 18 h; Potency, µM (doses to about 46.1 µM), usual class: cytotoxic; hit rate 0.76% among 410,000; AID 588856
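CellTiter-Glo luminescence gave cytotoxicity after 18 hours at 37 degrees C. The cells were HepG2 CAGA-GFP in 1% FBS DMEM, stimulated with 500 pg/mL TGF-beta after compound addition. %Activity was normalised to no-cell wells (complete cell-killing) and DMSO (no toxicity), and curves were fitted and classified.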
IL1B secr inh: inhibitors of inflammasome signaling (IL-1 beta secretion) | THP-1 LPS/ATP IL-1B secretion, AlphaLISA, 16 h; stronger effect = lower value | activity change, % at 57.5 µM | hit rate 4.7% among 360,000; in the data active means activity change below about -50%; inconclusive means mostly about -30% to -49%
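THP-1 cells pretreated 1 hr with compounds (up to 57.5 uM final), then stimulated with LPS (250 ng/mL final) plus ATP (1.25 mM final); secreted IL-1B measured by AlphaLISA after 16 hr, decreased signal indicating inhibition.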
DT40 TDP1 CPT: growth inhibition of DT40 Tdp1-/-;hTDP1 cells with camptothecin (screen for TDP1 inhibitors). chicken DT40 Tdp1-/-;hTDP1 cells + 20 nM CPT, ATP luminescence, 48 h. Potency, µM (top dose mostly 46.2 µM), most hits filed as inhibitors. hit rate 12% among 420,000. AID 686979; further: nearly all actives have a fitted effect of over 55% in size
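Cell growth measured by CellTiter-Glo luminescence after a minimum 48 h, 37 C compound exposure with 20 nM CPT in Tdp1-knockout DT40 cells stably expressing hTDP1, seeded 400/well; qHTS titration format.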
A number is an active result; – = inactive; ? = inconclusive; · = no result shown. Unless noted, the call rests on the fitted dose curve; in most records, active means well fitted curve in the direction sought with a large enough effect; inconclusive means small, poorly fitted or top-dose-only effect, or another doubt; inactive means no such curve, though single readings can be large; an effect the other way counts as inactive or inconclusive.

SMILES | TGFb SMAD3 inh | TDP1 inh | DT40 TDP1 no CPT | HepG2 tox | IL1B secr inh | DT40 TDP1 CPT
CCC1CN(C(=O)N2CCC(C(=O)NCCc3ccccc3)CC2)c2ccccc2O1 (stereo not drawn) | – | – | 8.2µM | – | – | ?
COC(=O)Cn1c(=N)n(CCN2CCCCC2)c2ccccc21 | – | – | – | – | – | –
Cc1ccsc1/C=N/NC(=O)c1sccc1C | – | – | ? | – | – | ?
COc1cccc(NC(=O)N2CCc3nc(Nc4cc(Cl)cc(Cl)c4)ncc3C2)c1 | ? | · | 23µM | – | -54 | ?
Cc1cc(Cl)ccc1Oc1nccc(N(C)C)c1C#N | – | – | 16µM | – | -70 | ?
Cc1ccc(Cl)cc1N1CCN(C(=O)c2ccc(C)c(-n3c(C)nc4cccnc43)c2)CC1 | ? | – | 5.2µM | – | · | 7.3µM
COc1ccc(NC(=O)c2cc(S(=O)(=O)N3CCCCC3)ccc2C)cc1S(=O)(=O)N1CCOCC1 | – | · | – | – | – | –
CC(C)c1ccc(S(=O)(=O)c2nnn3c2nc(NCCc2ccccc2)c2sccc23)cc1 | – | – | ? | – | · | ?
CCCOc1ccc(CCc2n[nH]c(=S)n2-c2ccccc2)cc1 | – | – | 16µM | – | – | ?
CC(=O)c1cccc(NC(=O)COc2cc3oc(=O)c(CC(C)O)c(C)c3cc2Cl)c1 (stereo not drawn) | – | – | 21µM | – | – | ?
c1ccc(C[C@H]2CN=C(Nc3ccccc3)N2CCCC2CCCCC2)cc1 | – | – | 16.4µM | – | – | ?
O=C(Cc1ccccc1)NNC(=O)Cc1ccccc1 | – | – | – | – | – | –
CCc1nc2c(OCc3ccc4c(c3)OCO4)cccn2c1N(C=O)Cc1ccc(OC)cc1 | – | · | ? | – | – | ?
O=C(Cc1csc(Nc2nc(=S)[nH]c3ccccc23)n1)NCCCN1CCN(c2ccccc2F)CC1 | ? | – | 14.6µM | – | -98.8 | 8.2µM
CC(C)c1ccc(NC(=O)c2cn(C3CCCC3)c(=O)c3c2c2ccccc2n3C)cc1 | – | – | – | – | · | –
CCCCCC1CCC(C(=O)NNC(=S)NCC)CC1 (stereo not drawn) | – | – | ? | – | – | 23.1µM
CC(=O)C(=Nc1ccc(Cl)cc1Cl)NNc1cccc(Cl)c1 | 22µM | – | ? | – | – | ?
Cc1ccc(Cl)c(OCC(=O)OCC(=O)c2ccc[nH]2)c1 | – | – | – | – | – | ?
CCn1c2ccc(F)cc2c2nc3ccccc3nc21 | – | · | ? | – | – | –
Cc1nn(C(=O)c2ccccc2)c(C)c1S(=O)(=O)N1CCCCCC1 | – | – | – | – | · | –
O=C(O)CCNc1ccc(NCCC(=O)O)c2c1C(=O)c1ccccc1C2=O | – | · | ? | – | – | ?
Cc1c(NC(=O)CSCc2ccco2)c(=O)n(-c2ccccc2)n1C | – | – | – | – | – | –
COc1ccc(-n2c(=O)c(-c3cc(F)cc(F)c3)nc3cnc(N4CCNCC4)nc32)cc1 | · | · | 20.6µM | · | · | 14.6µM
COCCCNC(=O)/C(C#N)=C/c1c(N2CCN(C)CC2)nc2c(C)cccn2c1=O | – | · | – | – | – | –
CC(C)C[C@H](NC(=O)c1nc[nH]c1C(=O)NCc1ccccc1)C(=O)OC(C)(C)C | 11µM | – | ? | – | – | ?
SMILES | TGFb SMAD3 inh | TDP1 inh | DT40 TDP1 no CPT | HepG2 tox | IL1B secr inh | DT40 TDP1 CPT
Cc1ccc(NC(=O)COC(=O)CCc2c(C)nc3ncnn3c2C)cc1C | – | – | – | – | – | –
CC1(C(=O)N2CCC(CC3CC(c4ccc(Cl)cc4)=NO3)(C(=O)NCC3CCCCC3)CC2)CC1 (stereo not drawn) | ? | · | ? | – | ? | ?
CC(CNC(=O)c1ccc(Cn2c(SCc3ccccc3)nc3cccnc32)cc1)c1ccccc1 (stereo not drawn) | – | – | 21µM | – | · | ?
O=C(CCC(=O)N(CC(=O)NC1CCCC1)c1ccc(F)cc1)Nc1nccs1 | – | · | – | – | – | –
Cc1ccc(-c2csc(-c3cc4c([nH]c3=O)CC(c3ccccc3)CC4=O)n2)cc1 (stereo not drawn) | – | – | 1.3µM | – | · | 1.5µM
CN1CCN(CCc2nc3cc(NC(=O)COc4ccc(Cl)cc4)ccc3n2C)CC1 | – | – | ? | – | – | ?
Cc1oc(-c2ccccc2F)nc1Cn1c(SCc2ccccc2F)nc2ccncc21 | ? | – | 14.6µM | – | · | ?
CCOc1ccc2[nH]c(C(=O)N/N=C/c3ccccc3OC)cc2c1 | – | · | 7.3µM | – | – | 5.8µM
CCCN(CCC)CCCNC(=O)c1cnn(-c2ccc(F)cc2)c1-n1cccc1 | – | – | · | – | · | ·
COC(=O)c1ccc2nc(-c3ccco3)c(Cc3ccc(OC)cc3C)n2c1 | 13µM | · | ? | – | – | ?
O=C(NCCC1CCCCN1S(=O)(=O)c1ccc(F)cc1)C(=O)NC1CCCC1 (stereo not drawn) | – | – | ? | – | – | ?
CCC(=O)N(c1nnc(SCC(=O)Nc2ccccc2Cl)s1)C1CC1 | – | – | – | – | – | –
CCOc1ccc2nc(N3CCN(C(=O)c4ccco4)CC3)sc2c1 | – | – | 18.4µM | – | · | ?
COc1ccc(OC)c(C(C)NC(=O)Cn2c(=O)cc(C)c3c(C)nn(-c4ccc(C)cc4)c32)c1 (stereo not drawn) | – | – | ? | – | · | ?
COc1ccc(-c2[nH]ncc2C(=O)NCc2ccccc2C)cc1 | · | – | – | – | · | –
O=C(N1CCN(c2ncccn2)CC1)C12CC3CC(CC(C3)C1)C2 | – | · | – | – | – | –
COc1ccc(/C=N/NC(=O)CCn2nc(C)cc2C)cc1 | – | – | – | – | – | –
CC(C)c1nc2c(s1)CCc1onc(-c3cccc([N+](=O)[O-])c3)c1-2 | – | – | 23.1µM | – | – | ?
O=C(c1ccccc1)c1ccc2nc(N3CCN(C(=O)c4ccco4)CC3)c3nncn3c2c1 | – | – | 13µM | – | – | 23µM
C=CC[C@@H](CC(=O)N[C@H](CO)Cc1ccccc1)C(=O)N[C@H](COC(=O)[C@@H](CC=C)Cc1ccc(F)cc1)C(C)(C)C | ? | – | ? | – | ? | ?
Nc1nc2ccccc2n1C(=O)c1ccccc1 | – | – | 18.4µM | – | – | ?
O=c1[nH]c2ccccc2c2nc(-c3cccc(S(=O)(=O)N4CCCC4)c3)nn12 | – | · | 16.4µM | – | – | ?
O=S(=O)(c1ccc(Br)s1)N1CCN(CCOc2ccccc2)CC1 | ? | – | ? | – | ? | 21µM
COC(=O)c1ccc(C(NC(=O)OCc2ccccc2)/C(=C/[C@@H](C)C(=O)NCc2ccc(S(C)(=O)=O)cc2)c2cccnc2)cc1 (stereo partly drawn) | · | – | · | · | · | ·
Cc1cc(C)cc(NC(=O)CSc2nc3c(c(=O)n2C)SC(C)C3)c1 (stereo not drawn) | – | – | – | – | – | –
